# From PubChem BioAssay AID524 (The Scripps Research Institute Molecular Screening Center, 2006)
# The whole screen tested about 65,000 compounds, of which about 95 (0.1%) were called active.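 The calls were made as follows: active = inhibition above the screen-wide mean inhibition plus 3 SD (cut at about 21% in these data); inactive = the rest.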 For the sample, actives were picked, then their nearest neighbours and some compounds at random.
# Molecular target: cAMP-dependent protein kinase catalytic subunit alpha (Homo sapiens) (UniProt P17612)
# Experiment: PKA catalytic subunit kinase inhibition – biochemical, ATP-depletion luminescence, Kemptide substrate, primary screen (AID 524)
# Details: PKA Kemptide phosphorylation, Kinase-Glo ATP luminescence; at 6 µM; stronger effect = higher value
row,SMILES,inhibition
1,O=S(=O)(NCc1ccc2c(c1)OCO2)c1cccc2nsnc12,5.1% (inactive)
2,Cn1c(=NC(=O)c2cnccn2)sc2ccccc21,5% (inactive)
3,CC(C)(C)c1ccc(C(=O)CSc2ncn[nH]2)cc1,7.8% (inactive)
4,CCCNS(=O)(=O)c1ccc2c(c1)CCCN2C(C)=O,9.1% (inactive)
5,O=C1c2ccccc2C(=O)N1c1ccccc1S(=O)C(F)(F)F (centres undefined),-0.9% (inactive)
6,CC(C)(C)NC(=O)C(c1ccco1)N(Cc1ccc2c(c1)OCO2)C(=O)Cn1nnc2ccccc21 (centres undefined),-2.7% (inactive)
7,CCOC(=O)CN1CC23C=CC(O2)C(C(=O)Nc2ccc(F)cc2)C3C1=O (centres undefined),2.5% (inactive)
8,O=C(NCc1ccc(Cl)cc1)c1cc2c(nc3sccn32)s1,2.8% (inactive)
9,CCn1cc(C(=O)NCC2COc3ccccc3O2)c2cc(OC)c(OC)cc2c1=O (centres undefined),2.4% (inactive)
10,N#Cc1ccc(COC(=O)Cn2nnc(-c3ccccc3)n2)cc1,10.9% (inactive)
11,COC(=O)CCSc1nccn1Cc1ccccc1,1.3% (inactive)
12,Cc1noc(C)c1C(=O)OCC(=O)/C=C1\N(C)c2ccccc2C1(C)C,6.8% (inactive)
13,CC(C)CNS(=O)(=O)c1ccc(OCC(=O)Nc2ccc3c(c2)OCO3)c(Cl)c1,4.9% (inactive)
14,Cc1cc(C)cc(NC(=O)N2CCC(NC(=O)c3ccc(F)cc3)CC2)c1,5.9% (inactive)
15,CCN(CC)CCN1C(=O)C(=O)/C(=C(/O)c2ccccc2)C1c1ccccc1F (centres undefined),-5.4% (inactive)
16,O=C(Nc1nc2cc3c(cc2s1)OCCO3)c1cccc(S(=O)(=O)N2CCOCC2)c1,6.2% (inactive)
17,COC(=O)C(C)N(C#N)c1nc(C)nc(C)n1 (centres undefined),-1.3% (inactive)
18,CCOc1ncccc1C(=O)OCc1cn2cc(Cl)ccc2n1,8.2% (inactive)
19,O=C1c2ccccc2C(Nc2ccc3c(c2)OCCO3)N1Cc1ccco1 (centres undefined),-9.3% (inactive)
20,CCOC(=O)c1ccc(N2C(=O)CC(Sc3nc(O)c(CC)c(=O)[nH]3)C2=O)cc1 (centres undefined),7.3% (inactive)
21,Brc1cccc(-c2nnc3n2CCC3)c1,0.9% (inactive)
22,COc1ccccc1N1CCN(C(=O)c2cn(-c3ccccc3)nc2-c2cccnc2)CC1,-9.3% (inactive)

row,SMILES,inhibition
1,O=C(CN1CCN(C2CCCCC2)CC1)Nc1ccccc1N1CCCCC1,1.9% (inactive)
2,Cc1cc2ccccc2n2c(SCC(=O)N3CCN(C(=O)c4ccco4)CC3)nnc12,8.5% (inactive)
3,O=C(NCCCNCc1ccccc1)c1ccc(/C=N/O)nc1,9.9% (inactive)
4,Cc1nc(N2CCN(c3ncccn3)CC2)c2oc3ccccc3c2n1,8.8% (inactive)
5,O=C(COC(=O)c1ccc2c(c1)OCCO2)NCc1ccccc1,5.2% (inactive)
6,c1ccc(CCc2nc(-c3ccncc3)no2)cc1,6.7% (inactive)
7,O=S(=O)(c1cccc(S(=O)(=O)N2CCC(n3nnc4ccccc43)CC2)c1)N1CCCCC1,8.1% (inactive)
8,Cc1ccc2c(c1)sc1ncc(NC(=O)c3ccccc3)c(=O)n12,-1.3% (inactive)
9,Cc1cc(/C=N/n2cnnc2)c(C)n1-c1cccc(C(=O)O)c1,7.1% (inactive)
10,CC1(C)CC(=O)C(C=NCc2cccnc2)=C(O)C1,7% (inactive)
11,CC(C)C(C(=O)NC1CCCCC1)N(CC1CCCO1)C(=O)CNS(=O)(=O)c1ccc(F)cc1 (centres undefined),4.8% (inactive)
12,CN(C(=O)c1ccccn1)c1nnc(-c2ccccn2)s1,-0.9% (inactive)
13,CCOc1ccccc1Oc1cn[nH]c1-c1ccc(OC)cc1O,-1.5% (inactive)
14,Cc1ccccc1C(=O)NCCN=C1NS(=O)(=O)c2ccccc21,11.6% (inactive)
15,C=CCNc1nc(C)nc(OC)n1,4.4% (inactive)
16,Cc1nc(C)c(C(=O)Nc2cccc(C)c2C)o1,-2.6% (inactive)
17,CCCOc1ccc(-c2nc(N)n[nH]2)cc1,-2.2% (inactive)
18,COc1cc(-n2c(C)nc3cc(C(=O)NCc4ccco4)ccc32)cc(OC)c1OC,5.2% (inactive)
19,CN1CCCc2cc(C#N)c(=O)[nH]c21,11.8% (inactive)
20,O=C(Nc1nc(-c2ccncc2)cs1)C1COc2ccccc2O1 (centres undefined),103% (active)
21,CCn1c(=O)cc(OCC(=O)NCCCN2CCN(c3cccc(Cl)c3)CC2)c2ccccc21,9.2% (inactive)
22,CS(=O)(=O)N(CC(=O)N1CCOCC1)c1ccc2c3c(cccc13)CC2,10.1% (inactive)

row,SMILES,inhibition
1,CN1C(=O)CC(N2CCN(c3ccccn3)CC2)C1=O (centres undefined),0.2% (inactive)
2,CCC(=O)N1CCN=C1SCc1ccc(F)cc1,3.7% (inactive)
3,Cc1ccc(-n2nc3c(c2NC(=O)CCC2CCCCC2)CS(=O)C3)cc1 (centres undefined),-4.5% (inactive)
4,Nc1nnc(SCCN2C(=O)c3ccccc3S2(=O)=O)s1,6.6% (inactive)
5,COc1ccccc1CNC(=O)C1CCN(S(C)(=O)=O)CC1,4.6% (inactive)
6,N#C/C=C1\Sc2ccccc2C(=O)N1CC(=O)N1CCN(S(=O)(=O)c2ccccc2)CC1,6.8% (inactive)
7,CSc1ccc(NC(=O)N2CC(C)OC(C)C2)cc1 (centres undefined),10.1% (inactive)
8,CCCC(NC(=O)c1ccccc1)c1nc2ccccc2n1Cc1ccc(C(=O)OC)o1 (centres undefined),9.3% (inactive)
9,COCCCNC(=O)c1ccc(CNS(=O)(=O)c2ccc(NC(C)=O)cc2)cc1,-2.5% (inactive)
10,CN1CCc2c(sc3c2c(NCc2ccco2)nc2nnnn23)C1,4.3% (inactive)
11,COc1ccc(-c2cc3ccc(OCc4nn[nH]n4)cc3oc2=O)cc1,6.3% (inactive)
12,COc1ccc(C2/C(=C(/O)c3ccc(OC(C)C)cc3)C(=O)C(=O)N2CCCN2CCOCC2)cc1 (centres undefined),3.6% (inactive)
13,O=C(NCC1CCCO1)C(C(=O)c1ccccc1)n1cc(Cl)ccc1=O (centres undefined),1.8% (inactive)
14,Cc1ccc(S(=O)(=O)N2CCOCC2)cc1C(=O)NCc1ccc(F)cc1,8.8% (inactive)
15,Nc1nc(SCCOc2ccccc2)n[nH]1,11.5% (inactive)
16,O=C(Nc1ccc(S(=O)(=O)N2CCCC2)cc1Cl)C1=COCCO1,-4.1% (inactive)
17,CN(C(=O)COc1ccccc1)c1nnc(-c2ccncc2)s1,29.1% (active)
18,O=C(Cn1c(=O)n(Cc2ccco2)c(=O)c2ccccc21)NCC1CCCO1 (centres undefined),7.1% (inactive)
19,CC(C)C(=O)Nc1c(C(=O)c2ccc(F)cc2)oc2ccccc12,2.9% (inactive)
20,Cc1cc(C)c(C#N)c(SCc2ccc3c(c2)OCO3)n1,7.3% (inactive)
